Measurements as given in the supplement of paper PMC9262897, “Low-cost anti-mycobacterial drug discovery using engineered E. coli” (Nature Communications, 2022).
Where a name gives a salt, the structure may show the parent alone. ± gives the standard deviation of the averaged measurements.

Each molecule was assayed on E. coli TESEC Mtb DapB (assay: growth (OD600 after 10 h); higher = more growth (less inhibition)). Conditions: arabinose induction (level): High; compound 0.1 mM; raw OD600 reference: median of DMSO wells […], cell-free background 0.041.
Method: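 TESEC E. coli strains in which the native enzyme is deleted and replaced by arabinose-inducible Mtb Asd, DapB, CysH or TrpD, each grown in its selective medium. Strains were screened against the Prestwick library at 0.1 mM and 1% DMSO in 384-well format at low and high arabinose induction. Growth is read as OD600 after 10 h in triplicate.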

SMILES	growth
CC(C)(C)NCC(O)c1ccccc1Cl (stereo not given) [Tulobuterol]	0.181 ± 0.017
CCNCC(O)c1cccc(O)c1 (stereo not given) [Etilefrine hydrochloride]	0.205 ± 0.0026
CC[C@@H](CO)NC(=O)[C@@H]1C=C2c3cccc4[nH]cc(c34)C[C@H]2N(C)C1 [Methylergometrine maleate]	0.129 ± 0.028
c1ccc2nc(N3CCNCC3)ccc2c1 [Quipazine dimaleate salt]	0.215 ± 0.019
C[N+]1(C)CCCC(OC(=O)C(O)(c2ccccc2)c2ccccc2)C1 (stereo not given) [Mepenzolate bromide]	0.188 ± 0.0063
COc1ccc(CN2CCNCC2)c(OC)c1OC [Trimetazidine dihydrochloride]	0.197 ± 0.0097
C[C@@H]1O[C@@H](O[C@@H]2C=C3CC[C@@H]4[C@H](CC[C@]5(C)[C@@H](c6ccc(=O)oc6)CC[C@]45O)[C@@]3(C)CC2)[C@H](O)[C@H](O)[C@H]1O [Proscillaridin A]	0.163 ± 0.004
NC(=O)CN1CCCC1=O [Piracetam]	0.202 ± 0.0067
CC(Cc1ccccc1)NCCC(c1ccccc1)c1ccccc1 (stereo not given) [Prenylamine lactate]	0.0466 ± 0.00036
CN1C(=O)CCS(=O)(=O)C1c1ccc(Cl)cc1 (stereo not given) [Chlormezanone]	0.193 ± 0.0088
CCC1(C)CC(=O)NC(=O)C1 [Bemegride]	0.2 ± 0.0046
C[C@]12CC[C@H](O)C[C@@H]1CC[C@@H]1[C@@H]2CC[C@]2(C)C(=O)CC[C@@H]12 [Epiandrosterone]	0.152 ± 0.021
COc1cccc(C2(O)CCCCC2CN(C)C)c1 (stereo not given) [Tramadol hydrochloride]	0.188 ± 0.04
COc1ccc(C(=O)N2CCCC2=O)cc1 [Aniracetam]	0.214 ± 0.0098
C[C@]12C[C@H]3S[C@H]3C[C@@H]1CC[C@@H]1[C@@H]2CC[C@]2(C)[C@@H](O)CC[C@@H]12 [Epitiostanol]	0.203 ± 0.01
CCCC(C)(COC(N)=O)COC(=O)NC(C)C (stereo not given) [Carisoprodol]	0.155 ± 0.0092
COP(=O)(OC)C(O)C(Cl)(Cl)Cl (stereo not given) [Trichlorfon]	0.208 ± 0.028
NCCCNCCSP(=O)(O)O [Amifostine]	0.196 ± 0.0064
CC[C@@]1([C@@H]2O[C@@H]([C@H]3O[C@@](O)(CO)[C@H](C)C[C@@H]3C)C[C@@H]2C)CC[C@H]([C@]2(C)CC[C@]3(C[C@H](O)[C@@H](C)[C@@H]([C@@H](C)[C@@H](OC)[C@H](C)C(=O)O)O3)O2)O1 [Monensin sodium salt]	0.162 ± 0.01
CC(C)(C)NCC(O)c1cc(Cl)c(N)c(Cl)c1 (stereo not given) [Clenbuterol hydrochloride]	0.185 ± 0.011

Same assay, conditions: arabinose induction (level): Low; compound 0.1 mM; raw OD600 reference: median of DMSO wells 0.227, cell-free background 0.041

SMILES	growth
CC(C)(C)NCC(O)c1ccccc1Cl (stereo not given) [Tulobuterol]	0.21 ± 0.016
CCNCC(O)c1cccc(O)c1 (stereo not given) [Etilefrine hydrochloride]	0.224 ± 0.035
CC[C@@H](CO)NC(=O)[C@@H]1C=C2c3cccc4[nH]cc(c34)C[C@H]2N(C)C1 [Methylergometrine maleate]	0.156 ± 0.057
c1ccc2nc(N3CCNCC3)ccc2c1 [Quipazine dimaleate salt]	0.216 ± 0.012
C[N+]1(C)CCCC(OC(=O)C(O)(c2ccccc2)c2ccccc2)C1 (stereo not given) [Mepenzolate bromide]	0.226 ± 0.009
COc1ccc(CN2CCNCC2)c(OC)c1OC [Trimetazidine dihydrochloride]	0.242 ± 0.028
C[C@@H]1O[C@@H](O[C@@H]2C=C3CC[C@@H]4[C@H](CC[C@]5(C)[C@@H](c6ccc(=O)oc6)CC[C@]45O)[C@@]3(C)CC2)[C@H](O)[C@H](O)[C@H]1O [Proscillaridin A]	0.173 ± 0.019
NC(=O)CN1CCCC1=O [Piracetam]	0.208 ± 0.028
CC(Cc1ccccc1)NCCC(c1ccccc1)c1ccccc1 (stereo not given) [Prenylamine lactate]	0.04663 ± 0.00038
CN1C(=O)CCS(=O)(=O)C1c1ccc(Cl)cc1 (stereo not given) [Chlormezanone]	0.207 ± 0.011
CCC1(C)CC(=O)NC(=O)C1 [Bemegride]	0.23 ± 0.013
C[C@]12CC[C@H](O)C[C@@H]1CC[C@@H]1[C@@H]2CC[C@]2(C)C(=O)CC[C@@H]12 [Epiandrosterone]	0.136 ± 0.006
COc1cccc(C2(O)CCCCC2CN(C)C)c1 (stereo not given) [Tramadol hydrochloride]	0.202 ± 0.014
COc1ccc(C(=O)N2CCCC2=O)cc1 [Aniracetam]	0.246 ± 0.011
C[C@]12C[C@H]3S[C@H]3C[C@@H]1CC[C@@H]1[C@@H]2CC[C@]2(C)[C@@H](O)CC[C@@H]12 [Epitiostanol]	0.21 ± 0.029
CCCC(C)(COC(N)=O)COC(=O)NC(C)C (stereo not given) [Carisoprodol]	0.191 ± 0.015
COP(=O)(OC)C(O)C(Cl)(Cl)Cl (stereo not given) [Trichlorfon]	0.272 ± 0.071
NCCCNCCSP(=O)(O)O [Amifostine]	0.209 ± 0.0086
CC[C@@]1([C@@H]2O[C@@H]([C@H]3O[C@@](O)(CO)[C@H](C)C[C@@H]3C)C[C@@H]2C)CC[C@H]([C@]2(C)CC[C@]3(C[C@H](O)[C@@H](C)[C@@H]([C@@H](C)[C@@H](OC)[C@H](C)C(=O)O)O3)O2)O1 [Monensin sodium salt]	0.167 ± 0.0025
CC(C)(C)NCC(O)c1cc(Cl)c(N)c(Cl)c1 (stereo not given) [Clenbuterol hydrochloride]	0.191 ± 0.0053
